# “And” between values parts separate entries of the source, which are not always exact repeats. Identical values can stand only once. Inconclusive results are not listed. A call without a number means that no potency is given here. Some compounds were tested as several samples or in several runs, with calls that do not always agree. The source made the active and inactive calls. Unless noted, the call rests on the fitted dose curve; in most records, active means well fitted curve in the direction sought with a large enough effect in the repeat runs; inconclusive means weak or mixed curves; inactive means no such curve, though single readings can be large; an effect the other way counts as inactive or inconclusive.
# Columns and labels:
# [1] = qHTS assay to identify small molecule antagonists of the estrogen receptor alpha (ER-alpha) signaling pathway using the BG1 cell line in the presence of 0.1 nM 17-beta-estradiol - cell viability counter screen (AID 1259241); further: nearly all actives have a fitted effect of over 40% in size
# In short: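 Cytotoxicity counter-screen: live-cell protease activity measured by fluorescence (30 min reagent step) in the same wells. Cells were VM7Luc4E2 with endogenous ER-alpha and ERE-driven luciferase, treated 22 hr at 37C alongside 0.1 nM 17beta-estradiol final.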
# [2] = qHTS assay to identify small molecule antagonists of the androgen receptor (AR) signaling pathway using the MDA cell line in the presence of 0.5 nM R1881 - cell viability counter screen (AID 1259242); further: nearly all actives have a fitted effect of over 45% in size
# In short: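 Cytotoxicity toward MDA-kb2 cells is measured by CellTiter-Fluor live-cell protease fluorescence after 16 hr compound exposure at 37C in the presence of 0.5 nM R1881 stimulator.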
# [3] = molecular target: Estrogen receptor (Homo sapiens) (UniProt P03372); assay: qHTS assay to identify small molecule antagonists of the estrogen receptor alpha (ER-alpha) signaling pathway using the BG1 cell line in the presence of 0.1 nM 17-beta-estradiol (AID 1259244); further: nearly all actives have a fitted effect of over 50% in size; further: potency means the concentration at half of the fitted maximal effect
# In short: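 After 5 days in hormone-depleted medium (charcoal-stripped serum, no phenol red), VM7Luc4E2 cells were seeded, incubated 24 h, then co-treated with compound and 0.1 nM (final) estradiol for 22 h before luminescence detection.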
# [4] = qHTS assay to identify small molecule HDAC inhibitors - cell viability counter screen (AID 1259365); further: series mostly up to about 92 µM; nearly all actives have a fitted effect of over 50% in size
# In short: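 CellTiter-Glo luminescence (30 min, room temperature) reported viability after a 2 h compound exposure at 37 C. Cells: wild-type HCT-116, 1,500 per well, seeded the night before.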
# [5] = qHTS assay to identify small molecule agonists of the sonic hedgehog signaling (Shh) pathway - cell viability counter screen (AID 1259366); further: nearly all actives have a fitted effect of over 50% in size; further: potency means the concentration at half of the fitted maximal effect
# In short: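 Cytotoxicity counter screen: CellTiter-Fluor reagent added after 23 h compound exposure, then 1 h at 37C and fluorescence read. Cells were 3T3 Gli1-Luc, seeded 2,000 per well and dosed 4 h post-plating.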
# [6] = qHTS assay to identify small molecule antagonists of the sonic hedgehog signaling (Shh) pathway - cell viability counter screen (AID 1259367); further: nearly all actives have a fitted effect of over 55% in size; further: potency means the concentration at half of the fitted maximal effect
# In short: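 After a 4 hr settling period, 3T3 Gli1-Luc cells were treated with DMSO-dissolved chemicals and conditioned medium, kept 24 hr at 37C in 5% CO2, and assayed for viability by CellTiter-Fluor fluorescence following 1 hr reagent incubation.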
# [7] = qHTS assay to identify small molecule agonists of the sonic hedgehog signaling (Shh) pathway (AID 1259368; calls by dose curve;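 further: NIH/3T3-derived 3T3Gli1-Luc cells carrying a stable Gli1-driven firefly luciferase reporter; series mostly up to about 92 µM; nearly all actives have a fitted effect of over 15% in size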)
# In short: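 Steps: seed 3T3 Gli1-Luc cells, incubate 4 hr at 37 C, pin-transfer compounds in DMSO alongside a positive control, incubate 24 hr, add luciferase detection reagent, wait 30 min at room temperature, read luminescence.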
# [8] = qHTS assay to identify small molecule antagonists of the sonic hedgehog signaling (Shh) pathway (AID 1259369; calls by dose curve; further: nearly all actives have a fitted effect of over 45% in size; further: potency means the concentration at half of the fitted maximal effect)
# In short: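 Inhibition of Shh signalling is measured as reduced Gli1-response-element firefly luciferase output in an NIH/3T3-derived stable reporter clone stimulated with conditioned medium for 24hr.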
# [9] = qHTS assay to identify small molecule agonists of the androgen receptor (AR) signaling pathway in the presence of an antagonist - cell viability counter screen (AID 1259379);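 further: MDA-kb2 human breast cancer cells carrying an MMTV luciferase reporter; series mostly up to about 92 µM; nearly all actives have a fitted effect of over 25% in size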
# In short: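 Fluorescence from CellTiter-Fluor, added after 15 hr and read 1 hr later, gave cell viability. Cells were MDA-kb2 exposed to compounds (15 concentrations) in the presence of 3.0uM nilutamide at 37C, 0% CO2.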
# [10] = qHTS assay to identify small molecule agonists of the estrogen receptor beta (ER-beta) signaling pathway - cell viability counter screen (AID 1259380); further: nearly all actives have a fitted effect of over 30% in size; further: potency means the concentration at half of the fitted maximal effect
# In short: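 Same-well viability counter screen. Cells: ER-beta-UAS-bla HEK293T, plated 6 hr before compound, in 2% charcoal-stripped FBS. Compound exposure 16 hr, 37C; viability by CellTiter-Glo luminescence after 30 min at room temperature.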
# [11] = qHTS assay to identify small molecule antagonists of the estrogen receptor beta (ER-beta) signaling pathway - cell viability counter screen (AID 1259382); further: nearly all actives have a fitted effect of over 55% in size; further: potency means the concentration at half of the fitted maximal effect
# In short: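 Following a 6 hr plating period, HEK293T cells carrying a UAS-driven beta-lactamase reporter under ER-beta control received compounds and 1nM E2 (final). After 16 hr at 37C and 2 hr substrate loading, CellTiter-Glo luminescence indicated viability.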
# [12] = molecular target: Estrogen receptor (Homo sapiens) (UniProt P03372); assay: qHTS assay to identify small molecule agonists of the estrogen receptor alpha (ER-alpha) signaling pathway in the presence of an antagonist (AID 1259383; calls by dose curve; further: top concentration of the series differs between compounds; nearly all actives have a fitted effect of over 15% in size)
# In short: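 Cells are hormone-deprived for 5 days (charcoal-stripped FBS, no phenol red), plated for 24hr, spiked with 10.0nM ICI-182,780, then dosed at 15 concentrations. After 22hr at 37C, ONE-Glo luminescence reports ERE-luciferase activity.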
# [13] = qHTS assay to identify small molecule agonists or antagonists of the thyroid stimulating hormone receptor (TSHR) signaling pathway - wild type cell line counter screen (AID 1259384; calls by dose curve)
# In short: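 Wild-type HEK293 cells were plated 18 h at 37 C/5% CO2, pin-dosed with compound plus Ro20-1724 medium, held 30 min at room temperature, then given cAMP-d2 and anti-cAMP-cryptate; fluorescence was read after 1 h. Fifteen concentrations, triplicate.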
# [14] = molecular target: Thyrotropin receptor (Homo sapiens) (UniProt P16473); assay: qHTS assay to identify small molecule antagonists of the thyroid stimulating hormone receptor (TSHR) signaling pathway (AID 1259385; calls by dose curve; further: nearly all actives have a fitted effect of over 20% in size)
# In short: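 TSHR-HEK293 cells were plated and held 18 h at 37C/5% CO2, then given compound plus Ro20-1724 and stimulated with TSH at 1.5 ng/mL final. After 30 min at room temperature, cAMP was detected with cAMP-d2/anti-cAMP-cryptate (1 h) by fluorescence.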
# [15] = molecular target: Estrogen receptor beta (Homo sapiens) (UniProt Q92731); assay: qHTS assay to identify small molecule agonists of the estrogen receptor beta (ER-beta) signaling pathway (AID 1259377; active means well fitted activation curve with a large enough effect in the signal ratio in the repeat runs, not every such curve was filed as active; the % refers to the signal ratio)
# In short: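 Ratiometric beta-lactamase FRET read-out came after 2 h substrate loading at room temperature. It followed 16 h compound treatment at 37C of GripTite HEK293T cells carrying a UAS-bla reporter, plated in 2% charcoal-stripped FBS medium.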
# [16] = molecular target: Estrogen receptor beta (Homo sapiens) (UniProt Q92731); assay: qHTS assay to identify small molecule antagonists of the estrogen receptor beta (ER-beta) signaling pathway (AID 1259378; active means well fitted inhibition curve with a large enough effect in the signal ratio in the repeat runs, not every such curve was filed as active; the % refers to the signal ratio)
# In short: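 ER-beta-UAS-bla HEK293T (GripTite) cells in 2% charcoal-stripped FBS medium were preincubated 6 hr at 37C, dosed with compound, then stimulated with 1 nM E2 (final) for 16 hr; beta-lactamase reporter read by B/G FRET fluorescence after 2 hr substrate loading.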
# [17] = qHTS assay to identify small molecule HDAC inhibitors (AID 1259364); further: top concentration of the series differs between compounds; nearly all actives have a fitted effect of over 45% in size
# In short: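 Homogeneous cell-based luminescent assay of endogenous class I/II HDAC activity; HCT-116 cells, 2 h compound exposure, 30 min HDAC-Glo development at RT.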
# [18] = qHTS assay to identify small molecule phospholipidosis (PLD) inducers (AID 1259344; active means well fitted curve in the direction sought with a large enough effect; an effect the other way counts as inactive or inconclusive)
# In short: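 HepG2 cells grown on collagen I take up LipidTOX Red while exposed to compound for 24 h; after fixation they are imaged at 20x and pit metrics are extracted.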
# Sequence of Thyrotropin receptor (Homo sapiens) (P16473 whole entry, looked up): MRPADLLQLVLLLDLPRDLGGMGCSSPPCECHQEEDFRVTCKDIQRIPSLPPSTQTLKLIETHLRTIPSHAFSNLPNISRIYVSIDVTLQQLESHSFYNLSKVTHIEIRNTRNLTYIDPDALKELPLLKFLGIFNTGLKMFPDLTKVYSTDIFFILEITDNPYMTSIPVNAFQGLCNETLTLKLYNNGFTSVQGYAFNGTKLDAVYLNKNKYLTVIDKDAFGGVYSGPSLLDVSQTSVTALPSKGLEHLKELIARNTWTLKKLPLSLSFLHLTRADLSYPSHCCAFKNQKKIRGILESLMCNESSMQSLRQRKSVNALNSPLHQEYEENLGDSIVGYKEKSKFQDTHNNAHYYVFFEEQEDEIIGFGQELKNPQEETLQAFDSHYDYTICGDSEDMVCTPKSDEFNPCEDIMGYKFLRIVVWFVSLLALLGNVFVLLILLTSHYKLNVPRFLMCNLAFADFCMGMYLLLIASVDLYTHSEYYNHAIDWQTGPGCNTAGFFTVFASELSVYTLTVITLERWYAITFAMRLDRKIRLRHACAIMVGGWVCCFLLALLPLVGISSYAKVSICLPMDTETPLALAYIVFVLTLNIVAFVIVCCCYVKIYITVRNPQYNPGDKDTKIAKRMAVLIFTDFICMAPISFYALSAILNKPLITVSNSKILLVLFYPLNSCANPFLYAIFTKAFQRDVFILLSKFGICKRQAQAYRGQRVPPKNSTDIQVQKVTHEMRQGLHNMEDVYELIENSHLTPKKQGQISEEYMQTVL
# Sequence of Estrogen receptor beta (Homo sapiens) (Q92731 whole entry, looked up): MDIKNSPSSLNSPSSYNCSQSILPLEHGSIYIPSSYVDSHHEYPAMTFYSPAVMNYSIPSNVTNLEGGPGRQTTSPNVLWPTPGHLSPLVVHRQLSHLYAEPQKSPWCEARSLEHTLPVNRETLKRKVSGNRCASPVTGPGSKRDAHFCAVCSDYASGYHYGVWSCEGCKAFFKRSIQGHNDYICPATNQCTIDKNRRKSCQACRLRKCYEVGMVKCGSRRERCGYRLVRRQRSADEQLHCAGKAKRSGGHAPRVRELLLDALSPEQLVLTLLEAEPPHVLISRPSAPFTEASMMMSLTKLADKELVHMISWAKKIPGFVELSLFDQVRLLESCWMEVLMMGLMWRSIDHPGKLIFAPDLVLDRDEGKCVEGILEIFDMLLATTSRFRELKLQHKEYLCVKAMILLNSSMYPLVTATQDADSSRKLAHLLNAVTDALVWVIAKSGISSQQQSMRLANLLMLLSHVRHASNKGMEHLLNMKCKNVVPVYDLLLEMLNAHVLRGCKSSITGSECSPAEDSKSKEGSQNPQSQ
# Sequence of Estrogen receptor (Homo sapiens) (P03372 whole entry, looked up): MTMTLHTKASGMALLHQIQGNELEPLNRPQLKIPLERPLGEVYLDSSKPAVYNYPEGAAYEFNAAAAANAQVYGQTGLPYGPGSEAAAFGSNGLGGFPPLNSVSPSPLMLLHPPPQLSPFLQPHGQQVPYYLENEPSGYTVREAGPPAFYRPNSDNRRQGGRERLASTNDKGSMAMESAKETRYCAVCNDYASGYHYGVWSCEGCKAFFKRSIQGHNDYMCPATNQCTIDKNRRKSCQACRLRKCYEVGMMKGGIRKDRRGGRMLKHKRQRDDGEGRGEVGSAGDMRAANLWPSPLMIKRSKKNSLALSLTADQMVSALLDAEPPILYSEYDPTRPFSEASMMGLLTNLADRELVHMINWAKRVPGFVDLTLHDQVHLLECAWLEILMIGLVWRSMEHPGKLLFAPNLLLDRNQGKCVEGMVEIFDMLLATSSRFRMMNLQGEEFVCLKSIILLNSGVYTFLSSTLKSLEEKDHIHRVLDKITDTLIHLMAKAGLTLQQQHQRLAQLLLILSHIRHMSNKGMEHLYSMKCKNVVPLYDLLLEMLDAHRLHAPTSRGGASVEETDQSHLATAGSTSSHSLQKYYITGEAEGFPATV
Structure (SMILES),Potency [1],Potency [2],Potency [3],outcome [4],Potency [5],Potency [6],outcome [7],Potency [8],Potency [9],Potency [10],Potency [11],Potency [12],Potency [13],outcome [14],outcome [15],Potency [16],Potency [17],Potency [18]
C=C(C)C(N)=O,inactive,inactive,inactive,inactive,inactive,inactive,inactive,inactive,inactive,inactive,inactive,inactive,inactive,inactive,–,–,–,–
CCCCCCCC(=O)OCC(O)CO (stereo unspecified),inactive,inactive,–,inactive,inactive,inactive,inactive,inactive,inactive,inactive,inactive,–,inactive,inactive,inactive,inactive,–,–
O=C(OCc1ccccc1)c1ccccc1,inactive,inactive,–,inactive,inactive,inactive,inactive,inactive,inactive,inactive,inactive,–,inactive,inactive,–,–,–,–
CC1=C(/C=C/C(C)=C/C=C/C(C)=C/C(=O)O)C(C)(C)CCC1,inactive,inactive,–,inactive,inactive,inactive,–,inactive,inactive,19.4 µM (active) and 21.7 µM (active) and 15 µM (active),inactive,inactive,–,–,–,–,inactive,–
CCCCOCCOCCOC(C)=O,inactive,inactive,inactive,inactive,inactive,inactive,inactive,–,inactive,inactive,inactive,inactive,–,–,–,–,–,–
CCCCNC(=O)NS(=O)(=O)c1ccc(N)cc1,inactive,inactive,–,inactive,inactive,inactive,inactive,inactive,inactive,inactive,inactive,–,inactive,inactive,inactive,inactive,inactive,–
N[C@@H](Cc1c[nH]c2ccccc12)C(=O)O,inactive,inactive,–,inactive,inactive,inactive,inactive,inactive,inactive,inactive,inactive,–,inactive,inactive,inactive,inactive,inactive,–
Cn1cnc2c1c(=O)[nH]c(=O)n2C,inactive,inactive,–,inactive,inactive,inactive,inactive,inactive,inactive,inactive,inactive,–,inactive,inactive,–,–,inactive,–
NC(=O)N/N=C/c1ccc([N+](=O)[O-])o1,–,inactive,inactive and 64.8 µM (active),inactive,inactive and 54.5 µM (active),inactive and 30.6 µM (active),inactive,inactive and 10.9 µM (active) and 29.8 µM (active),inactive,inactive,inactive,inactive,inactive,inactive,inactive,inactive,–,–
CCCCOCCOCCSC#N,inactive,inactive,–,inactive,inactive,inactive,inactive,inactive,inactive,inactive,inactive,–,inactive,inactive,inactive,inactive,–,–
CCOCCO,inactive,inactive,–,inactive,inactive,inactive,inactive,inactive,inactive,inactive,inactive,–,inactive,inactive,inactive,inactive,inactive,–
CC(C)=CCC/C(C)=C/CO,inactive,inactive,–,inactive,inactive,inactive,inactive,inactive,inactive,inactive,inactive,–,inactive,inactive,–,–,inactive,–
CC(C)CC(C)CC(O)CC(C)C (stereo unspecified),inactive,inactive,–,inactive,inactive,inactive,inactive,inactive,inactive,inactive,inactive,–,–,–,–,–,inactive,–
C#C[C@]1(O)CC[C@H]2[C@@H]3CCc4cc(O)ccc4[C@H]3CC[C@@]21C,inactive,inactive,–,inactive,inactive,inactive,inactive,1.71 µM (active) and 9.69 µM (active),inactive,60.7 µM (active) and 48.6 µM (active),54.1 µM (active) and inactive,–,inactive,inactive,–,–,inactive,inactive
NC(=O)NO,inactive,inactive,–,inactive,inactive,inactive,inactive,inactive,inactive,inactive,inactive,–,inactive,inactive,inactive,inactive,–,–
O=C(O)Cc1cccc2ccccc12,inactive,inactive,–,inactive,inactive,inactive,inactive,inactive,inactive,inactive,inactive,–,–,inactive,–,–,inactive,–
CCCCC/C(C=O)=C\c1ccccc1,inactive,inactive,–,inactive,inactive,inactive,inactive,inactive,inactive,inactive,inactive,–,inactive,inactive,inactive,inactive,inactive,–
CCc1cc(C(N)=S)ccn1,inactive,inactive,–,inactive,inactive,inactive,inactive,inactive,inactive,inactive,inactive,–,inactive,inactive,–,–,inactive,–

# Reference: PubChem BioAssay (Tox21)
